Active and inactive are the calls of the source.

The values below come from PubChem BioAssay.

Assay [1] concerns PRMT1 (protein arginine N-methyltransferase 1). The assay is described as follows: PRMT1 binders on small-molecule microarrays, primary screen, biochemical, small-molecule microarray, 635 nm fluorescence (AID 1088).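 Also: binding of Prmt1 protein to compounds spotted on small-molecule microarray slides.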 To be noted: small-molecule microarray binding, higher = more signal.
A short description of assay [2]: yeast growth modulation, basal conditions, primary screen, YJM789 clinical isolate, OD600, 24 h (AID 1089).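 Also: growth of clinical yeast isolate S. cerevisiae YJM 789 seeded 1000 cells per well; test concentration not given here.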 To be noted: S. cerevisiae YJM789 growth, higher = more signal, called active from +8 up or from −8 down.
Assay [3] is described as follows: fission yeast growth modulation, primary screen, strain 972, OD600, 24 h, no modulator (AID 1090).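 Also: basal condition with compound alone and no growth modifier present; test concentration not given here.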 To be noted: S. pombe 972 growth, higher = more signal, called active from +8 up or from −8 down.
The nature of assay [4]: S. cerevisiae growth modulation with rapamycin, primary screen, strain BY4716, OD600, 96 h (AID 1091). Also: test concentration not given here. To be noted: higher = more signal, called active from +8 up or from −8 down.
Assay [5] has as its target Torsin-1A-interacting protein 2 (Homo sapiens) (UniProt Q8NFQ8). The assay is described as follows: LULL1 binders on small-molecule microarray, primary screen, cell lysate, human LULL1 lysate, 635/667 nm fluorescence (AID 1092).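 Also: probe is lysate of COS7 cells overexpressing human LULL1; score merges per-feature 667 nm fluorescence with signal-to-noise.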 To be noted: hLULL1 lysate binding, 635 nm fluorescence, higher = more signal.
The nature of assay [6]: E. coli growth modulation, two-sided OD650, primary screen, E. coli filamentation project, strain DRC41, 24 h (AID 1093).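 Also: MC1000 strain lacking acrAB efflux and sulA so SOS filamentation is blocked; test concentration not given here.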 To be noted: OD650, 24 h, higher = more signal, called active from +8 up or from −8 down.
Assay [7] in a line: small-molecule microarray binders of probe aLefty2, primary screen, biochemical, biotinylated probe, 635/667 nm fluorescence (AID 1094).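 Also: score merges spot fluorescence near 667 nm with spot signal-to-noise ratio.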 To be noted: higher = more signal.
Assay [8] concerns Noggin (protein binding on small-molecule microarray). The assay is described as follows: Noggin binders on small-molecule microarray, primary screen, biochemical, 635/667 nm fluorescence (AID 1095).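 Also: score merges 667 nm feature fluorescence with signal to noise over triplicate slides.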 To be noted: 635 nm fluorescence, higher = more signal.
For assay [9], the target named is Neurogenic locus notch homolog protein 3 (Homo sapiens) (UniProt Q9UM47). The assay is described as follows: NOTCH3 binders on small-molecule microarray, primary screen, biochemical, 635/667 nm fluorescence (AID 1096). To be noted: NOTCH3 binding, 635 nm fluorescence, higher = more signal.
Neurogenic locus notch homolog protein 3 (Homo sapiens), sequence (Q9UM47 whole entry, looked up): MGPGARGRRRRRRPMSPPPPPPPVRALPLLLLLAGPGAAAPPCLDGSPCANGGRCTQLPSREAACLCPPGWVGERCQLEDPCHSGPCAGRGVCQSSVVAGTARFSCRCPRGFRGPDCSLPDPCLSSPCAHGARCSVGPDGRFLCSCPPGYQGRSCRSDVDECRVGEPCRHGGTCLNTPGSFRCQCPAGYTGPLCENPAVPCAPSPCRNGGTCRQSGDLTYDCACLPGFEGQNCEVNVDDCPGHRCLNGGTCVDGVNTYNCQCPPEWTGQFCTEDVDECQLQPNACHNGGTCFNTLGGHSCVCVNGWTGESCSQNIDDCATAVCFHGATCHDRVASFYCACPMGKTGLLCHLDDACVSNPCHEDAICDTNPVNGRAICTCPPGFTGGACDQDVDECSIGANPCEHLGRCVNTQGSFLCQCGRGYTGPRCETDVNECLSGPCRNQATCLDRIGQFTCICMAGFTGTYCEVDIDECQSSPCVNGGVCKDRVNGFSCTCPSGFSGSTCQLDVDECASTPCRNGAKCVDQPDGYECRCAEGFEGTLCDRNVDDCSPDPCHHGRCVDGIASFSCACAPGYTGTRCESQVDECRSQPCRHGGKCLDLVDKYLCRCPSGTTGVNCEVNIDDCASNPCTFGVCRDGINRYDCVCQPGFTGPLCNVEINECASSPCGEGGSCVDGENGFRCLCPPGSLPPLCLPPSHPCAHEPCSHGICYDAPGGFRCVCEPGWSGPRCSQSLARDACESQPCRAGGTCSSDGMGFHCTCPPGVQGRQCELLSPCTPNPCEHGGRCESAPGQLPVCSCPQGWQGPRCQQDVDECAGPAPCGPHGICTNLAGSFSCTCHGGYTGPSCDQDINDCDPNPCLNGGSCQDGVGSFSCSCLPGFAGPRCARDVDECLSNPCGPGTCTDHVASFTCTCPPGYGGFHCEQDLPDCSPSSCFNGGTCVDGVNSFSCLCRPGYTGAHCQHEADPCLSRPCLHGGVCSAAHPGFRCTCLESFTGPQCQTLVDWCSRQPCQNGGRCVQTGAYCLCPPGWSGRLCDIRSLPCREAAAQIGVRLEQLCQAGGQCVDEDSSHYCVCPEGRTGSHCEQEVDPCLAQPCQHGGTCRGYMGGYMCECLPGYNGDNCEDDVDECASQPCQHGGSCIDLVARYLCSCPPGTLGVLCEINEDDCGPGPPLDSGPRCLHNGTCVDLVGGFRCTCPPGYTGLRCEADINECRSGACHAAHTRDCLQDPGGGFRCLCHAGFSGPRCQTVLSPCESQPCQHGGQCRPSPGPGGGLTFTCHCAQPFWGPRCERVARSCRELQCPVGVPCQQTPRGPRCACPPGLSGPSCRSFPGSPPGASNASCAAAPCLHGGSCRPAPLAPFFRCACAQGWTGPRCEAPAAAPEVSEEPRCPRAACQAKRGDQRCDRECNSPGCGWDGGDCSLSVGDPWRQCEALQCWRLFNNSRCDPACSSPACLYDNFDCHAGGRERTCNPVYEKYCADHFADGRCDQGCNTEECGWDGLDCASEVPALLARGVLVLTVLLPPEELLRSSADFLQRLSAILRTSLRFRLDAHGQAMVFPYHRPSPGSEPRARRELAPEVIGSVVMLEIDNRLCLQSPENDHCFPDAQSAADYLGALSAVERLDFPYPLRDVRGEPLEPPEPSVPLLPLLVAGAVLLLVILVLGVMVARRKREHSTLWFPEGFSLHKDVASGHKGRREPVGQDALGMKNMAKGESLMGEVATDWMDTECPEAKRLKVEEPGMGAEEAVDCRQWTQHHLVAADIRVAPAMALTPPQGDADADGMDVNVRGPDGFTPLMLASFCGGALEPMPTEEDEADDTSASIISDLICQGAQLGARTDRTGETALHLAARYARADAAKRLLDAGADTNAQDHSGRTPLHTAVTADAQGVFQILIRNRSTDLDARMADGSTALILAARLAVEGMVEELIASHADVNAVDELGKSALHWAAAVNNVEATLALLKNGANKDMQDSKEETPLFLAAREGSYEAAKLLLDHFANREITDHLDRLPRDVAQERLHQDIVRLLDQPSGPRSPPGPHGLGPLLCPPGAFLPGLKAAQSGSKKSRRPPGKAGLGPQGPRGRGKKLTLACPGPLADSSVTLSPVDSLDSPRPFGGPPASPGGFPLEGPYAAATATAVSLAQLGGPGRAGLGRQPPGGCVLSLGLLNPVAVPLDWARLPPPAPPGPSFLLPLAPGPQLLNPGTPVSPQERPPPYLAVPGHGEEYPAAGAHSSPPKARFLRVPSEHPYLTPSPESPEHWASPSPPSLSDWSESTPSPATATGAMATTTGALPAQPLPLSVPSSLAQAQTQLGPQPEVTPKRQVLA
The nature of assay [10]: small-molecule microarray binders of probe aEGFR, primary screen, biochemical, biotinylated probe, 635/667 nm fluorescence (AID 1097).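 Also: probe is a biotinylated anti-EGFR antibody binding compounds printed on slides; score combines fluorescence near 667 nm and signal to noise of each spot.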 To be noted: higher = more signal.
Assay [11] has as its system Plasmodium falciparum Sir2 (PF13_0152, Sir2A). The assay is described as follows: pfSir2 binders on small-molecule microarrays, primary screen, biochemical, small-molecule microarray, 635 nm fluorescence (AID 1098).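 Also: score merges spot fluorescence intensity with its signal-to-noise ratio.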 To be noted: small-molecule microarray binding, fluorescence 635 nm; higher = more signal.
Assay [12] can be described thus: small-molecule microarray binders of probe aDKK1, primary screen, biochemical, biotinylated probe, 635/667 nm fluorescence (AID 1099).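 Also: score merges 667nm spot fluorescence with signal to noise across triplicate slides; reference of the scale not given here.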 To be noted: higher = more signal.
Assay [13] in a line: small-molecule microarray binders of probe aCHRDL2, primary screen, biochemical, biotinylated probe, 635/667 nm fluorescence (AID 1100). To be noted: higher = more signal.
Assay [14] in a line: splicing luciferase reporter signal modulators, primary screen, spliceosome inhibition project, cell-based, HEK293, splice +/- reporter (AID 1101).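 Also: HEK293 cells carrying a splicing-competent luciferase reporter gene; test concentration not given here.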 To be noted: luminescence, 24 h, higher = more signal, called active from +8 up or from −8 down. (A reporter such as luciferase makes a cellular process visible.)
For assay [15], the target named is Fibroblast growth factor 10 (Homo sapiens) (UniProt O15520). The assay is described as follows: FGF10 binders on small-molecule microarrays, primary screen, biochemical, small-molecule microarray, 635 nm fluorescence (AID 1102). To be noted: FGF10 binding, fluorescence 635 nm, higher = more signal.
Fibroblast growth factor 10 (Homo sapiens), sequence (O15520 whole entry, looked up): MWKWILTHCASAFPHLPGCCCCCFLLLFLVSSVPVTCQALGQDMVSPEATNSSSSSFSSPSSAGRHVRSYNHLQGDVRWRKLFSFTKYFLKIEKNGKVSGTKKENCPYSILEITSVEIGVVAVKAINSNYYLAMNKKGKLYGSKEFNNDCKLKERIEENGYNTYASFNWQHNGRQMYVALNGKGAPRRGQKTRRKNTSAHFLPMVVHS
Assay [16] has as its system glycogen synthase kinase-3 (GSK3A per assay name; protocol says GSK3B). The assay is described as follows: GSK3 binders on small-molecule microarrays, primary screen, biochemical, small-molecule microarray, 635 nm fluorescence, GSK3A (AID 1103). Also: the record names both GSK3A and GSK3B. To be noted: small-molecule microarray binding, fluorescence 635 nm; higher = more signal.
Assay [17] addresses Epidermal growth factor receptor (Homo sapiens) (UniProt P00533). The assay is described as follows: EGFR binders on small-molecule microarrays, primary screen, biochemical, small-molecule microarray, 635 nm fluorescence (AID 1104).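 Also: score merges 667 nm emission intensity with spot signal to noise over triplicate slides.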 To be noted: EGFR binding, higher = more signal.
Assay [18] addresses Follistatin-related protein 3 (Homo sapiens) (UniProt O95633). The assay is described as follows: FSTL3 binders on small-molecule microarrays, primary screen, biochemical, small-molecule microarray, 635 nm fluorescence (AID 1105).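 Also: score merges emission near 667 nm and signal to noise per printed spot across three slides.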 To be noted: FSTL3 binding, higher = more signal.
Assay [19] has as its target Dickkopf-related protein 1 (Homo sapiens) (UniProt O94907). The assay is described as follows: DKK1 binders on small-molecule microarrays, primary screen, biochemical, small-molecule microarray, 635 nm fluorescence scan (AID 1106).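 Also: score merges emission near 667 nm with signal to noise over three replicate slides.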 To be noted: DKK1 binding, higher = more signal.
Assay [20] concerns Inhibin beta A chain (activin A). The assay is described as follows: INHBA (activin A) binders on microarrays, primary screen, biochemical, small-molecule microarray, 635 nm fluorescence scan (AID 1107).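 Also: mouse activin A protein probed at 4.33 µg/mL on printed slides; score merges bound-protein fluorescence near 667 nm with spot signal-to-noise.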 To be noted: small-molecule microarray binding, higher = more signal.

Follistatin-related protein 3 (Homo sapiens), sequence (O95633 whole entry, looked up): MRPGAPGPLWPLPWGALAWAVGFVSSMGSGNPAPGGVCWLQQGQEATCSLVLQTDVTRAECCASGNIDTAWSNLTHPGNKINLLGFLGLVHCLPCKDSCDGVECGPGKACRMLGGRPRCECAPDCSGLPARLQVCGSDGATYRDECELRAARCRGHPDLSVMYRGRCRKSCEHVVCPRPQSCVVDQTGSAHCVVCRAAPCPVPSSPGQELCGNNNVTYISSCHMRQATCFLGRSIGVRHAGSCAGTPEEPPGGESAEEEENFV
Dickkopf-related protein 1 (Homo sapiens), sequence (O94907 whole entry, looked up): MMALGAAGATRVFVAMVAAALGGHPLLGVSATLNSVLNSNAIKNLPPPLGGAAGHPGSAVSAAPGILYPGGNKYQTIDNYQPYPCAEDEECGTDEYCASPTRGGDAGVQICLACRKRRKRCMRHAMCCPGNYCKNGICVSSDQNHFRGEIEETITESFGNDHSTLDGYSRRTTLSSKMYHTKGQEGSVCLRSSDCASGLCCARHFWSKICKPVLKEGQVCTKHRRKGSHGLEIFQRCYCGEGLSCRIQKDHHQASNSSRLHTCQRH
Torsin-1A-interacting protein 2 (Homo sapiens), sequence (Q8NFQ8 whole entry, looked up): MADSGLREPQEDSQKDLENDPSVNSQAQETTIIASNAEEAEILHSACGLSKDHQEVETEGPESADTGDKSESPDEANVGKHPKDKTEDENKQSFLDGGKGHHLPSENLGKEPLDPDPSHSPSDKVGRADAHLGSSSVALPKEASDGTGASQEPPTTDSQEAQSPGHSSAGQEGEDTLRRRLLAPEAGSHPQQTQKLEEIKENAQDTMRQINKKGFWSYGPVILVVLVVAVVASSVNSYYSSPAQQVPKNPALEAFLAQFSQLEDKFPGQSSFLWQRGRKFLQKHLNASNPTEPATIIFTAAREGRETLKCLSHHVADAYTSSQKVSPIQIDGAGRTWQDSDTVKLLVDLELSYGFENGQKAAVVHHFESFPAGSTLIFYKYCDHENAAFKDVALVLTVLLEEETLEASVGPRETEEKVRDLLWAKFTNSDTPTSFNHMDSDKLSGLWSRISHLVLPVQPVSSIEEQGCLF
Epidermal growth factor receptor (Homo sapiens), sequence (P00533 whole entry, looked up): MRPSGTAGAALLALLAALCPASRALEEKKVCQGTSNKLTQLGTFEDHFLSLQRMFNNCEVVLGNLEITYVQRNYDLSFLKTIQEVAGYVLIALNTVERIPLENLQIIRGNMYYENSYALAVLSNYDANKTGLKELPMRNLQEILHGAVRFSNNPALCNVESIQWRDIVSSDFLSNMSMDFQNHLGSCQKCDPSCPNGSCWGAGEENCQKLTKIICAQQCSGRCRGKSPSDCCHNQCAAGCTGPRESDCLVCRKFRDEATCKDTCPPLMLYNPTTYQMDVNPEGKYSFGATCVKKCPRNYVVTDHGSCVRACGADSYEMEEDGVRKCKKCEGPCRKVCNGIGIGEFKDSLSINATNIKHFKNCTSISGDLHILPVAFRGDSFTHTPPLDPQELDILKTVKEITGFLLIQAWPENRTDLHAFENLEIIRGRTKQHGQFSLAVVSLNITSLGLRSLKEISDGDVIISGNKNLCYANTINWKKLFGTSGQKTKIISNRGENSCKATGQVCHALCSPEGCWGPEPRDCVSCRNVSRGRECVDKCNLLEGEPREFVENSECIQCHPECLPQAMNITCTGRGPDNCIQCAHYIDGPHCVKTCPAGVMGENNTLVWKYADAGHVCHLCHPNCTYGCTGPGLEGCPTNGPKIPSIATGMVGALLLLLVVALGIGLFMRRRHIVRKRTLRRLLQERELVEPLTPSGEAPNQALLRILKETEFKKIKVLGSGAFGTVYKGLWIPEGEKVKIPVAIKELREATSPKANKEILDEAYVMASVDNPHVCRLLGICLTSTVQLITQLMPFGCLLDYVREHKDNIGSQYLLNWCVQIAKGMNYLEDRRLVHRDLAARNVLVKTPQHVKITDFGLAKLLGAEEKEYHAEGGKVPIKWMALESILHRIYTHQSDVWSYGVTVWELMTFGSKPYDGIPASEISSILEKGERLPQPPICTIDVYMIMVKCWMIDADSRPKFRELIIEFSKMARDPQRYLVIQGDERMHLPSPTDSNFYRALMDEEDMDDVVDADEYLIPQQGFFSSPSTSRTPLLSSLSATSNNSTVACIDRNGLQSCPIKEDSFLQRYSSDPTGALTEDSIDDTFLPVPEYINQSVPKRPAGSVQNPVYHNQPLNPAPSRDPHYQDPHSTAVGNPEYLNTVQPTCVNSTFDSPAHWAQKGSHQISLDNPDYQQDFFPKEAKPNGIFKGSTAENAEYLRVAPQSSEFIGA

Consider `O=C(CS)NCCCCCNC(=O)[C@H]1C[C@H]2C(=O)N[C@@H](Cc3ccccc3)C(=O)N2[C@H]1c1ccc(O)cc1`, for which the composite z-score is 1.54 in assay [1]; 2.18 in assay [5]; -0.107 in [7]; 1.48 in [8]; 0.781 in assay [9]; 0.178 in [10]. Also, the composite z-score in [11] turned out to be 1.26; in [12], 0.27; in assay [13], 0.299; in assay [15], 0.702; in [16] it was 1.29; in assay [17], 0.957. In addition, the composite z-score in [18] is 0.566; in [19], 1.25; in assay [20], 0.456. For the same compound, the z-score is 0.662 (inactive) in assay [2]; -0.982 (inactive) in assay [3]; 1.86 (inactive) in assay [4]; 1.12 (inactive) in assay [6]; -0.876 (inactive) in assay [14].
`CC(=O)NCCCC[C@@H]1NC(=O)[C@@H]2C[C@H](C(=O)NCc3ccc(F)cc3)[C@H](c3cccc(OCCO)c3)N2C1=O`: the composite z-score in assay [1] is 0.631; in [5], 2.43; in assay [7], 0.207; in assay [8], 0.584; in assay [9], -0.515; in assay [10], -0.0953. The composite z-score in assay [11] is 1.02; in [12] it was 0.0839; in [13], 0.0979; in [15], 0.0733; in [16] it was -0.895; in [17], -0.148. Moreover, the composite z-score in assay [18] is -0.488; in [19] it was -0.047; in assay [20] it was 0.101. Also, the z-score is 0.592 (inactive) in assay [2]; 0.16 (inactive) in [3]; 0.205 (inactive) in assay [4]; 0.496 (inactive) in [6]; 0.281 (inactive) in assay [14].
On to `O=C1OCC=C[C@H]2OC34C=CCN(Cc5ccccc5)C(=O)[C@H]3N(CCCCCO)C(=O)[C@@H]4[C@@H]12` (stereo not given in full), for which the composite z-score in [1] is -0.702; in [5], 1.06; in assay [7] it was 0.0282; in [8], -1.5; in assay [9], -0.911; in assay [10], -0.358. Moreover, the composite z-score in assay [11] was 1.41; in assay [12], -0.212; in assay [13], 0.528; in [15], -0.606; in assay [16] it was -0.447; in assay [17], -1.36. For the same compound, the composite z-score in [18] is -0.647; in assay [19] it was -1.01; in [20], 0.18. Besides, the z-score was -0.524 (inactive) in assay [2]; -1.06 (inactive) in assay [3]; -0.368 (inactive) in [4]; 2.33 (inactive) in [6]; -1.45 (inactive) in assay [14].
On to `O=C1O[C@@H](c2ccccc2)[C@@H](c2ccccc2)N2[C@@H](c3ccc(O)cc3)[C@]3(C(=O)Nc4ccc(C#CC5(O)CCCCCC5)cc43)[C@@H](C(=O)Nc3nc4ccccc4s3)[C@H]12`, for which the composite z-score in assay [1] came to 1.54; in assay [5] it was 2.56; in assay [7], 0.718; in assay [8], 1.26; in [9] it was 1.07; in [10], 0.267. For the same compound, the composite z-score in assay [11] came to 0.864; in [12], 0.051; in [13], 0.546; in assay [15], 0.869; in [16] it was 1.34; in [17], 0.736. The composite z-score in [18] came out at 1.39; in assay [19], 0.892; in [20], 0.644. For the same compound, the z-score in assay [2] was 0.775 (inactive); in [3], -0.399 (inactive); in [4], 1.06 (inactive); in assay [6], 2.03 (inactive); in [14] it was 0.179 (inactive).
Consider `Cc1ccc([C@@H]2CC=C(C(=O)O)[C@H](c3ccccc3)N2S(=O)(=O)c2ccc(C)cc2)cc1`, for which the composite z-score is 1.55 in assay [1]; 3.24 in [5]; 0.755 in assay [7]; -0.971 in assay [8]; 0.673 in assay [9]; 0.0582 in assay [10]. The composite z-score in assay [11] is 1.44; in assay [12], 0.52; in [13], 1.23; in assay [15], 1.24; in assay [16], 0.78; in assay [17], -0.755. Further, the composite z-score in assay [18] is 0.0604; in [19] it was -1.69; in assay [20], -0.575. Moreover, the z-score is -0.0782 (inactive) in assay [2]; -0.249 (inactive) in assay [3]; -0.269 (inactive) in [4]; -1.25 (inactive) in assay [6]; 0.0744 (inactive) in [14].
